PubChem BioAssay
Values joined by “and” are separate entries in the source; they are usually repeats but may differ in a detail not shown here. Equal entries are not always repeated. Active and inactive are the calls of the source. Unless noted, no stated cut-off is given here; in the data, active means inhibition above about 80%; inactive means the rest.

Legend:
[1] = liver-stage malaria parasite load reduction – cell-based, known kinase inhibitor set, luminescence, hepatoma host viability (AID 624392; call rule not given here;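 further: infected cells incubated roughly two days before readout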); conditions: Plasmodium liver stage in hepatoma cells, luciferase luminescence, concentration not given here; liver cell % of control: measured here: host liver cell viability; parasite % of control: stronger effect = lower value
[2] = compounds altering viability of human ES cells (AID 493140; call rule not given here;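 further: cells exposed to compounds for four days before counting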); conditions: human embryonic stem cell survival screen; stronger effect = higher value
[3] = P. berghei load reduction in hepatocytes – cell-based, HepG2, luciferase luminescence, HepG2 viability, primary screen (AID 624349; in the data active means parasite load remaining mostly below about 12%, no sharp cut-off; inactive means mostly above about 10%;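 further: 100% = mean of DMSO negative control wells on the same plate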); conditions: P. berghei liver stage in HepG2, luciferase luminescence, concentration not given here; parasite load remaining: stronger effect = lower value; viability: measured here: HepG2 viability without parasites
[4] = target: NAD(+) hydrolase SARM1 (Homo sapiens) (UniProt Q6SZW1); assay: blocking NAD cleavage by SARM1 SAM-TIR – cell lysate, NAD-Glo luminescence (AID 1508614;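 active means compound whose remaining NAD level is above about 45 nM, limit read from the data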); conditions: SAM-TIR HEK293T lysate NADase, at 1 µM, stronger effect = higher value
[5] = target: Mitogen-activated protein kinase 7 (Homo sapiens) (UniProt Q13164); assay: Gal4-ERK5 driven luciferase induction – cell-based, HTS, primary screen (AID 1508626;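 active means luciferase signal above three times the same-plate solvent-only control wells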;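 further: luciferase driven by Gal4-ERK5 fusion binding five Gal4 sites before minimal TATA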); conditions: HeLa Gal4-ERK5 transactivation, 18 h, at 5 µM, stronger effect = higher value
[6] = galactose survival enhancers in mitochondrial complex I cybrids – cell-based, galactose medium, ATP luminescence, primary screen (AID 1645843;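 active means z-score of at least 1.8 in each of two replicates, scored against plate mean and spread of sample wells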;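 further: positive z means more ATP and so rescue of galactose-driven cybrid death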); conditions: complex I mutant cybrid cells, 72 h, stronger effect = higher value
[7] = growth inhibition, single agents and combos, LFS_MB_1R, cell-based, cisplatin or BGB combos, synergistic combos for chromothripsis tumors (AID 1671452); conditions: LFS_MB_1R medulloblastoma cells, stronger effect = higher value;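 further: cells exposed for 96 hours before readout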
[8] = growth inhibition, single agents and combos, CRL2098, cell-based, BGB or cisplatin IC20 combos, synergistic combos for chromothripsis tumors (AID 1671454); conditions: CRL2098 osteosarcoma cells, drug combinations, stronger effect = higher value;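 further: cells exposed for 96 h before readout; 0% = vehicle DMSO and 100% = killing by high DMSO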
[9] = growth inhibition, single agents and combos, HD-MB03, cell-based, BGB or cisplatin IC20 combos, synergistic combos for chromothripsis tumors (AID 1671455; in the data active means inhibition above about 83%;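 further: 0% = vehicle DMSO and 100% = high DMSO as cytotoxic control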); conditions: HD-MB03 medulloblastoma cells, stronger effect = higher value
[10] = growth inhibition, single agents and combos, UWB1.289, cell-based, BGB or cisplatin combos, synergistic combos for chromothripsis tumors (AID 1671456); conditions: UWB1.289 ovarian carcinoma cells, stronger effect = higher value;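 further: cells exposed to compound for four days; 0% = vehicle DMSO and 100% = killing by high DMSO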
[11] = growth inhibition, single agents and combos, LFS_MB_2R, cell-based, cisplatin combos, synergistic combos for chromothripsis tumors (AID 1671457); conditions: LFS_MB_2R medulloblastoma cells, stronger effect = higher value;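 further: cells exposed to compound for four days before readout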
[12] = UWB1.289_BRCA1 ovarian cancer growth, cell-based, BGB or cisplatin combinations (AID 1671459); conditions: UWB1.289 BRCA1 ovarian carcinoma, drug combinations, stronger effect = higher value
[13] = drug combination toxicity in non-malignant astrocytes – cell-based, BGB or cisplatin IC20 combos, cytotoxicity control for chromothriptic childhood tumor combination screen (AID 1671460); conditions: Human astrocytes, viability inhibition, drug combinations, at 0.5 µM, stronger effect = higher value;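 further: cells exposed to compounds for 96 hours before viability readout; 0% = vehicle and 100% = killing control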
[14] = CRL1545 cell growth, single agent and combined, cisplatin and BGB IC20 combos (AID 1671464); conditions: CRL1545 osteosarcoma cells, stronger effect = higher value;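 further: cells exposed to compound for 96 hours before readout; 0% = vehicle DMSO and 100% = high DMSO killing control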
[15] = compounds altering circadian rhythm period length – cell-based, LOPAC library, luminescence reporter (AID 2774; call rule not given here;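 further: values are relative to mean of DMSO wells on each plate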); conditions: circadian reporter cells, at 7 µM, actives lie on both sides
[16] = tested on: Hepatitis C virus NS3 helicase; assay: blockers of NS3h binding to ssDNA – biochemical, fluorescence polarization, LOPAC1280 library, primary screen (AID 687035; in the data active means inhibition above about 37%); conditions: Purified HCV NS3 helicase, Cy5-dT15 ssDNA binding fluorescence polarization; stronger effect = higher value; concentration not given here
[17] = compounds altering Cy5-DNA-NS3h complex signal – biochemical, LOPAC1280, artefact control for HCV NS3 helicase inhibitor project (AID 687037; call rule not given here); conditions: Cy5-DNA-NS3h complex fluorescence interference counterscreen
[18] = blockers of cellular phospholipid synthesis – cell-based, LOPAC library, screen 4, primary screen (AID 1347384; call rule not given here); conditions: animal cells, phospholipid biosynthesis inhibition screen; at 10 µM
[19] = measured here: combination with BGB IC40, at 0.05 µM
[20] = measured here: combination with cisplatin, at 0.5 µM
[21] = measured here: combination with cisplatin, at 5 µM
[22] = measured here: combination with BGB at IC20, at 0.5 µM
[23] = measured here: combination with cisplatin at IC20, at 0.5 µM
[24] = measured here: combo with BGB at IC20, at 0.5 µM
[25] = measured here: combo with cisplatin at IC20, at 0.5 µM
[26] = measured here: inhibition with BGB combination, at 0.05 µM
[27] = measured here: inhibition with cisplatin combination, at 0.05 µM
[28] = BGB combination, concentration series, at 5 µM
[29] = cisplatin combination, concentration series, at 5 µM
[30] = measured here: combo with BGB IC20
[31] = measured here: combo with cisplatin IC20
[32] = measured here: with BGB IC20 combination, at 0.5 µM
[33] = measured here: with cisplatin IC20 combination, at 0.5 µM

Mitogen-activated protein kinase 7 (Homo sapiens), sequence (Q13164 whole entry, looked up, the tested form may be a part): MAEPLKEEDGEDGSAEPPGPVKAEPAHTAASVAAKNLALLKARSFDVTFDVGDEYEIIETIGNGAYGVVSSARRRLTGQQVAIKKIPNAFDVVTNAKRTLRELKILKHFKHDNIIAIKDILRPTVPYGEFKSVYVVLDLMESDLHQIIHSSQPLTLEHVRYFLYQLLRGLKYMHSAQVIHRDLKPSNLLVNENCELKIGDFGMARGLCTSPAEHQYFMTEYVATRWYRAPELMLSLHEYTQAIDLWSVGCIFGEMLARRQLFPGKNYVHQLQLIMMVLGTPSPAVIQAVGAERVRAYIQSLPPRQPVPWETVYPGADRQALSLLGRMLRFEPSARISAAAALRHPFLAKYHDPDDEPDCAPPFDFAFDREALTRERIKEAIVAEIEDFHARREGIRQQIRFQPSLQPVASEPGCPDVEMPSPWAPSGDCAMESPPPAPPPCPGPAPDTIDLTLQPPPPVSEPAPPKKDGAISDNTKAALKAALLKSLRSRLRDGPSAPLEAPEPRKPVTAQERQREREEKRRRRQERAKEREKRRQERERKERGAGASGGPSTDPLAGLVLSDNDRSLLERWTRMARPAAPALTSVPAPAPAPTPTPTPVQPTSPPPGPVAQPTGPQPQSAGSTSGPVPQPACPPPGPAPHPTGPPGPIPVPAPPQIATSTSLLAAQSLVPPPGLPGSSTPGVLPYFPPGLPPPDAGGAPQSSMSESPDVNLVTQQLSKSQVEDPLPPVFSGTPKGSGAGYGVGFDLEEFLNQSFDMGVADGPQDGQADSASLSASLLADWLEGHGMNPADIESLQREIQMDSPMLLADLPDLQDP
NAD(+) hydrolase SARM1 (Homo sapiens), sequence (Q6SZW1 whole entry, looked up, the tested form may be a part): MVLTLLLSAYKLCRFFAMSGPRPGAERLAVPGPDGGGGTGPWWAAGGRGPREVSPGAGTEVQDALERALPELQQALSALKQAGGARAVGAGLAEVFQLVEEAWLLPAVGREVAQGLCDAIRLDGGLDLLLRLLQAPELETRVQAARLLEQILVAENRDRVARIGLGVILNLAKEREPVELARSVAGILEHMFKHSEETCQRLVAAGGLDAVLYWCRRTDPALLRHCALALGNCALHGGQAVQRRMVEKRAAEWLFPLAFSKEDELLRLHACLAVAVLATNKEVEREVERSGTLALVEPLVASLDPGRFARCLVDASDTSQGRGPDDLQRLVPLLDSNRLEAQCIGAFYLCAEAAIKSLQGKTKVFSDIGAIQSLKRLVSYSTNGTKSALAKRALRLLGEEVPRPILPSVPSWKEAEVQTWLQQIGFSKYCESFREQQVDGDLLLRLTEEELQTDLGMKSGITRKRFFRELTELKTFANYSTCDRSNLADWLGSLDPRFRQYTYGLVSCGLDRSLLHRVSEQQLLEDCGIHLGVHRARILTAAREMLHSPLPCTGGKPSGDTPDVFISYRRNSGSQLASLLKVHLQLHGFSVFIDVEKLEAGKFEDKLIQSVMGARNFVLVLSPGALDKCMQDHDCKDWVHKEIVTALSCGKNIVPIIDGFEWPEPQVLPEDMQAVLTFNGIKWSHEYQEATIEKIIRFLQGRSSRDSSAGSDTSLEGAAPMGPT

For `Cc1nc(N)ncc1-c1nc(N2CCOCC2)c2sc(C(C)(C)O)cc2n1`, the liver cell % of control [1] was 78.4% and 78.6% and 93.7% and the parasite % of control [1] was 406% (inactive) and 544% (inactive) and 660% (inactive).
For `CO[C@H]1/C=C/O[C@@]2(C)Oc3c(C)c(O)c4c(O)c(c(/C=N/N5CCN(C)CC5)c(O)c4c3C2=O)NC(=O)/C(C)=C\C=C\[C@H](C)[C@H](O)[C@@H](C)[C@@H](O)[C@@H](C)[C@H](OC(C)=O)[C@@H]1C`, the survival [2] was 9.5 (inactive), the parasite load remaining [3] was 95.1% (inactive) and 71.6% (inactive) and 41.3% (inactive) and the viability [3] was 99.1% and 71.9% and 96.5%. For the same compound, the remaining NAD [4] was 10 nM (inactive), the luciferase signal [5] was 44 AU (inactive) and the z-score [6] was 1.12 (inactive).
In the case of `Clc1ccc2c(N3CCN(CCCN4CCN(c5ccnc6cc(Cl)ccc56)CC4)CC3)ccnc2c1`, the z-score [6] is reported as -0.6 (inactive).
With `COc1nccc(-c2c(-c3ccc(F)cc3)ncn2C2CCNCC2)n1` the liver cell % of control [1] was 89.2% and 92.3% and 100% and the parasite % of control [1] was 45.1% (inactive) and 35% (inactive) and 41.5% (inactive).
With `c1cc(OCCN2CCCCC2)cc(-c2n[nH]c3ccc(-c4ncn[nH]4)cc23)c1` the liver cell % of control [1] was 77.7% and 82.4% and 94% and the parasite % of control [1] was 63.2% (inactive) and 149% (inactive) and 87% (inactive).
In the case of `O=C(CCCCCCNC(=O)c1cnc(N(c2ccccc2)c2ccccc2)nc1)NO`, the inhibition ([7]; at 0.5 µM) is reported as -2.12% (inactive) and -15.9% (inactive), the inhibition [7, 19] is reported as -29.1% and -24.9% and the inhibition [7, 20] is reported as 6.1% and -31.8%. For the same compound, the inhibition [7, 21] was 84.8% and 59.4%, the inhibition ([8]; at 0.5 µM) was -71.5% (inactive) and -77.4% (inactive) and the inhibition [8, 22] was -57.1% and -110%. The inhibition [8, 23] was -110% and -74.1%, the inhibition ([9]; at 0.5 µM) was 1.23% (inactive) and -11.6% (inactive) and the inhibition [9, 24] was -8.85% and -13.2%. The inhibition [9, 25] was 14.2% and -7.98%, the inhibition ([10]; at 0.5 µM) was 1.59% (inactive) and 9.83% (inactive) and the inhibition [10, 26] was -25.2% and -41.7%. The inhibition [10, 27] was -17.6% and -12.7%, the inhibition ([11]; at 0.5 µM) was -17.5% (inactive) and -17% (inactive) and the inhibition [11, 20] was -3.75% and -9.43%. The inhibition [11, 21] was 74.7% and 60.9%, the inhibition [12, 28] was 47.7% and 28.3% and the inhibition ([12]; at 0.5 µM) was 1.98% (inactive) and -9.53% (inactive). For the same compound, the inhibition [12, 29] was 66.1% and 58.6%, the inhibition [13] was -18.3% (inactive) and 0.04% (inactive) and the inhibition [13, 30] was -21.3% and 12.4%. The inhibition [13, 31] was -18.3% and -8.91%, the inhibition ([14]; at 0.5 µM) was -14% (inactive) and -9.25% (inactive) and the inhibition [14, 32] was -11% and -28.2%. The inhibition [14, 33] was -17.4% and -1.39%, the inhibition ([14]; single agent, at 0.05 µM) was -31.8% and -21.9% and the inhibition ([14]; single agent, at 5 µM) was 89.1% and 74.4%.
With `C[Se]CCC(N)C(=O)O` (stereo not drawn) the remaining NAD [4] was 10 nM (inactive).
For `Cn1c(=O)n(-c2ccc(C(C)(C)C#N)cc2)c2c3cc(-c4cnc5ccccc5c4)ccc3ncc21`, the liver cell % of control [1] was 79.1% and 72.9% and the parasite % of control [1] was 288% (inactive) and 494% (inactive) and 6.49% (inactive).
For `COc1ccccc1N1CCN(CCN(C(=O)C2CCCCC2)c2ccccn2)CC1`, the period change [15] was -0.085 h (inactive), the inhibition [16] was -3% (inactive) and the fluorescence ratio (interference) [17] was 1 (inactive). The outcome [18] was “inactive” and the z-score [6] was -1.04 (inactive).
For `Cc1ccc(C(=O)Nc2cccc(C(F)(F)F)c2)cc1-c1ccc2nc(NCCN3CCOCC3)ncc2c1`, the liver cell % of control [1] was 51.5% and 76.3% and 85.2% and the parasite % of control [1] was 60.4% (inactive) and 252% (inactive) and 87.5% (inactive).
For `CN(C)Cc1c(C(=O)NCCOc2ccc(C(=O)NO)cc2)oc2ccccc12`, the inhibition ([7]; at 0.5 µM) was 45.6% (inactive), the inhibition [7, 19] was -17% and the inhibition [7, 20] was 62.1%. For the same compound, the inhibition [7, 21] was 98.2%, the inhibition ([8]; at 0.5 µM) was 25.5% (inactive) and the inhibition [8, 22] was 32.6%. The inhibition [8, 23] was 21.9%, the inhibition ([9]; at 0.5 µM) was 99.3% (active) and the inhibition [9, 24] was 99.1%. The inhibition [9, 25] was 99.5%, the inhibition ([10]; at 0.5 µM) was 49.7% (inactive) and the inhibition [10, 26] was 11.1%. The inhibition [10, 27] was 27.1%, the inhibition ([11]; at 0.5 µM) was 51.5% (inactive) and the inhibition [11, 20] was 71.4%. For the same compound, the inhibition [11, 21] was 106%, the inhibition [12, 28] was 111% and the inhibition ([12]; at 0.5 µM) was 59.3% (inactive). The inhibition [12, 29] was 125%, the inhibition [13] was 49.9% (inactive) and the inhibition [13, 30] was 45%. The inhibition [13, 31] was 44%, the inhibition ([14]; at 0.5 µM) was 80.7% (active) and the inhibition [14, 32] was 78.9%. The inhibition [14, 33] was 81.1%, the inhibition ([14]; single agent, at 0.05 µM) was 38.5% and the inhibition ([14]; single agent, at 5 µM) was 96.4%.
With `CC[C@H](/C=C/[C@@H](C)[C@H]1CC[C@H]2[C@@H]3CC=C4C[C@@H](O)CC[C@]4(C)[C@H]3CC[C@]12C)C(C)C` the luciferase signal [5] was 52 AU (inactive).
